{"source": "PubChem BioAssay (NCATS)", "note": "“And” between values parts separate entries of the source, which are not always exact repeats. Equal values may be shown once. Results filed as inconclusive are left out. The source made the active and inactive calls. Calls come from the whole dose curve; as a rule, active = well fitted cell-killing curve with a large enough effect; inconclusive = small, poorly fitted or top-dose-only effect, or effect the other way; inactive = no such curve, though single readings can be large or run the other way. Potency is the fitted concentration of half-maximal effect.", "data": [{"experiment": "Viability qHTS for spleen associated tyrosine kinase inhibitor (SYKi) naive MV4-11 cells (AID 1963823); note: nearly all actives have a fitted effect of over 40% in size", "conditions": "MV4-11 AML viability, CellTiter-Glo luminescence, 72 h; series mostly up to 45 µM", "procedure,_shortened": "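Compounds were dispensed acoustically onto plates, MV4-11 cells (SYKi-naive) added at 500 per well, and plates incubated 72 hr at 37 C. CellTiter-Glo was added and luminescence measured after 10 min.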", "values": [{"smiles": "CC1(C)CC[C@]2(C(=O)O[C@@H]3O[C@H](CO[C@@H]4O[C@H](CO)[C@@H](O)[C@H](O)[C@H]4O)[C@@H](O)[C@H](O[C@@H]4O[C@H](CO)[C@@H](O)[C@H](O)[C@H]4O)[C@H]3O)[C@H](O)C[C@]3(C)C(=CCC4[C@@]5(C)CC[C@H](O[C@@H]6OC[C@@H](O)[C@H](O)[C@H]6O)[C@@](C)(C(=O)O)C5CC[C@]43C)[C@@H]2C1", "note": "(stereo not given in full)", "viability (% of control)": "67.4% [at 9.25 µM] (inactive)"}, {"smiles": "Nc1nc2c(nc(Sc3ccc(Cl)cc3)n2[C@@H]2O[C@@H]3COP(=O)(O)O[C@H]3[C@H]2O)c(=O)[nH]1", "Potency": "inactive"}, {"smiles": "COC1CC(O[C@H]2CC[C@]3(C)C4CC[C@]5(C)C(C6=CC(=O)OC6)=CCC56OC46CC[C@@H]3C2)OC(C)C1O[C@@H]1O[C@H](CO[C@@H]2O[C@H](CO)[C@@H](O)[C@H](O)[C@H]2O)[C@@H](O)[C@H](O)[C@H]1O", "note": "(stereo not given in full)", "Potency": "1.55 µM (active)"}, {"smiles": "COc1ccc(CN2CCN(CCCSc3cc(C(C)(C)C)c(O)c(C(C)(C)C)c3)CC2)c(OC)c1OC", "Potency": "3.48 µM (active)"}, {"smiles": "CC1(C)CC[C@]2(C(=O)O[C@@H]3O[C@H](CO)[C@@H](O)[C@H](O)[C@H]3O)CC[C@]3(C)C(=CCC4[C@@]5(C)C[C@@H](O)[C@H](O)[C@@](C)(CO)C5[C@H](O)C[C@]43C)C2[C@@H]1O", "note": "(stereo not given in full)", "Potency": "inactive"}, {"smiles": "CC(=O)OC1C(=O)C2(C)C(O)CC3OCC3(OC(C)=O)C2C(OC(=O)c2ccccc2)C2(O)CC(OC(=O)C(O)C(NC(=O)c3ccccc3)c3ccccc3)C(C)=C1C2(C)C", "note": "(stereo not given)", "Potency": "0.0058 µM (active)"}, {"smiles": "CC(=O)c1c(OCCN2CCCCC2)c(OCCC(C)c2ccc(F)cc2)c2oc(C)nc2c1C", "note": "(stereo not given)", "Potency": "10.3 µM (active)"}, {"smiles": "CC1OC(OC2C(C)OC(OC3C(OC(=O)C45CCC(C)(C)CC4C4=CCC6C7(C)CCC(OC8OC(C(=O)O)C(O)C(O)C8OC8OC(CO)C(O)C(OC9OC(C)C(O)C(O)C9O)C8O)C(C)(CO)C7CCC6(C)C4(C)CC5)OC(CO)C(O)C3O)C(O)C2O)C(O)C(O)C1O", "note": "(stereo not given)", "viability (% of control)": "89.1% [at 9.25 µM] (inactive)"}, {"smiles": "CC1CCC2C(C)(C)C(O)CCC2(C)C12Cc1c(O)cc3c(c1O2)CN(C(CCCN=C(N)N)C(=O)O)C3=O", "note": "(stereo not given)", "Potency": "3.17 µM (active)"}, {"smiles": "N#C/C(=C\\c1ccc(O)c(O)c1)C(=O)NCCCc1ccccc1", "Potency": "8.2 µM (active)"}, {"smiles": "COc1cc(/C=C/C(=O)O[C@@H]2C[C@](O)(C(=O)O)C[C@@H](O)[C@H]2O)ccc1O", "Potency": "inactive"}, {"smiles": "CC(=O)OCC1OC(O[C@H]2CC[C@]34C[C@]35CC(O)[C@]3(C)[C@@H]([C@H](C)CC/C=C(\\C)C(=O)O)C(O)C[C@@]3(C)C5CC[C@H]4C2(C)C)C(O)C(O)C1OC1OCC(O)C(O)C1O", "note": "(stereo not given in full)", "viability (% of control)": "62.3% [at 9.25 µM] (inactive)"}, {"smiles": "O=C(NCc1nc2ccccc2c(=O)n1-c1ccc(F)cc1)Nc1ccc(Cl)c(C(F)(F)F)c1", "Potency": "23.1 µM (active)"}, {"smiles": "Cc1coc2c1CC1OC1(C)CCC1OC1(C)C2", "note": "(stereo not given)", "Potency": "inactive"}, {"smiles": "O=C1Nc2ccc(I)cc2/C1=C/c1cc(Br)c(O)c(Br)c1", "Potency": "18.6 µM (active)"}, {"smiles": "CC1(C)CC2C3=CCC4C5(C)CCC(OC6OC(C(=O)O)C(O)C(O)C6OC6OC(CO)C(O)C(O)C6OC6OC(CO)C(O)C(O)C6O)C(C)(CO)C5CCC4(C)C3(C)CCC2(C)C(OC2OCC(O)C(OC3OC(CO)C(O)C(O)C3O)C2O)C1O", "note": "(stereo not given)", "viability (% of control)": "96.2% [at 9.25 µM] (inactive)"}, {"smiles": "C[C@@H]1O[C@@H](O[C@H]2[C@H](OC(=O)[C@]34CCC(C)(C)C[C@H]3C3=CCC5[C@@]6(C)C[C@H](O)[C@H](O[C@@H]7O[C@H](CO[C@@H]8OC[C@H](O)[C@H](O)[C@H]8O)[C@@H](O)[C@H](O)[C@H]7O)C(C)(C)C6CC[C@@]5(C)[C@]3(C)C[C@H]4O)OC[C@@H](O)[C@@H]2O)[C@H](O)[C@H](O[C@@H]2OC[C@](O)(CO)[C@H]2O)[C@H]1O[C@@H]1OC[C@H](O)[C@H](O[C@@H]2OC[C@@H](O)[C@H](O)[C@H]2O)[C@H]1O", "note": "(stereo not given in full)", "viability (% of control)": "72% [at 9.25 µM] (inactive)"}, {"smiles": "C=C1C(=O)O[C@@H]2C3C(=C(C)[C@@H](O)[C@@H](OC(=O)/C(=C/C)COC(C)=O)[C@@H]12)C(=O)[C@H]1O[C@@]31C", "note": "(stereo not given in full)", "Potency": "2.82 µM (active)"}, {"smiles": "CC(C)=CCC[C@](C)(O[C@@H]1O[C@H](CO[C@@H]2O[C@@H](CO)[C@H](O)[C@H]2O[C@@H]2OC[C@@H](O)[C@H](O)[C@H]2O)[C@@H](O)[C@H](O)[C@H]1O)[C@H]1CC[C@]2(C)[C@@H]1[C@H](O)CC1[C@@]3(C)CC[C@H](O[C@@H]4O[C@H](CO)[C@@H](O)[C@H](O)[C@H]4O[C@@H]4O[C@H](CO)[C@@H](O)[C@H](O)[C@H]4O)C(C)(C)C3CC[C@]12C", "note": "(stereo not given in full)", "viability (% of control)": "94.1% [at 9.25 µM] (inactive)"}, {"smiles": "CC1OC(OC2C(OC3C(O[C@H]4CC[C@@]5(C)C(CC[C@]6(C)C5C(=O)C=C5C7CC(C)(C)CC(O)[C@]7(C)CC[C@]56C)C4(C)C)OC(C(=O)O)C(O)C3O)OCC(O)C2O)C(O)C(O)C1O", "note": "(stereo not given in full)", "viability (% of control)": "54.7% [at 9.25 µM] (inactive)"}, {"smiles": "C[C@@H]1O[C@@H](OC[C@H]2O[C@@H](OCc3ccccc3)[C@H](O)[C@@H](O)[C@@H]2O)[C@H](O)[C@H](O)[C@H]1O", "Potency": "inactive"}, {"smiles": "CCCC(=O)Nc1cccc(NC(=O)c2ccccc2Br)c1", "Potency": "inactive"}, {"smiles": "COc1cc(C(=O)OC[C@@]2(O)CO[C@@H](O[C@H]3[C@H](Oc4ccc(O)cc4)O[C@H](CO)[C@@H](O)[C@@H]3O)[C@@H]2O)cc(OC)c1O", "Potency": "inactive"}, {"smiles": "COc1cc(C2c3cc4c(c(O)c3CC(CO)C2C(=O)O)OCO4)cc(OC)c1O", "note": "(stereo not given)", "Potency": "2.52 µM (active)"}, {"smiles": "CCNC(=O)[C@@H]1CCCN1C(=O)[C@H](CCCN=C(N)N)NC(=O)[C@H](CC(C)C)NC(=O)[C@@H](CC(C)C)NC(=O)[C@H](Cc1ccc(O)cc1)NC(=O)[C@H](CO)NC(=O)[C@H](Cc1c[nH]c2ccccc12)NC(=O)[C@H](Cc1cnc[nH]1)NC(=O)[C@@H]1CCC(=O)N1", "Potency": "inactive"}, {"smiles": "Cc1c(NC(=O)c2cc3c(s2)CCCC3)cccc1-c1cn(C)c(=O)c(Nc2ccc(C3C(=O)N(C)CCN3C)cc2)n1", "note": "(stereo not given)", "Potency": "20.6 µM (active) and 20.9 µM (active)"}, {"smiles": "C=C(C(=O)O)[C@@H]1CC[C@@]2(C)CC[C@@H](O)C(=C)C2C1", "note": "(stereo not given in full)", "Potency": "inactive"}, {"smiles": "Cn1nccc1Nc1nccc(-c2ccn([C@H](CO)c3ccc(Cl)c(F)c3)c(=O)c2)n1", "Potency": "7.31 µM (active)"}, {"smiles": "CCCCOc1ccc(-c2cncc(C(=O)NCc3cccnc3N3CCOCC3)c2)cc1Cl", "Potency": "18.4 µM (active)"}, {"smiles": "COc1ccc2[nH]c3c(-c4cccc5ccccc45)nccc3c2c1", "Potency": "0.651 µM (active)"}, {"smiles": "C[C@@H]1C(=O)O[C@H](C)[C@H]1C[C@@H](O)[C@](C)(O)[C@H]1CC[C@@]2(O)C3=CC(=O)[C@@H]4C[C@@H](O)[C@@H](O)C[C@]4(C)C3CC[C@]12C", "note": "(stereo not given in full)", "Potency": "inactive"}, {"smiles": "CC1CCC2(C(=O)O)CCC3(C)C(=CCC4C5(C)CCC(O)C(C)(C(=O)O)C5CCC43C)C2C1(C)O", "note": "(stereo not given)", "Potency": "inactive"}, {"smiles": "C[C@@H]1O[C@@H](O[C@H]2[C@H](OC(=O)[C@]34CCC(C)(C)C[C@H]3C3=CCC5[C@@]6(C)C[C@H](O)[C@H](O[C@@H]7O[C@H](CO)[C@@H](O)[C@H](O)[C@H]7O)[C@@](C)(CO)C6[C@H](O)C[C@@]5(C)[C@]3(C)C[C@H]4O)OC[C@H](O)[C@@H]2O)[C@H](O)[C@H](O)[C@H]1O[C@@H]1OC[C@@H](O)[C@H](O[C@H]2OC[C@](O)(CO)[C@H]2O)[C@H]1O", "note": "(stereo not given in full)", "viability (% of control)": "84.5% [at 9.25 µM] (inactive)"}, {"smiles": "Cc1ncc(Cl)cc1NCc1ccc(C(=O)NC(CC2CCCC2)C(=O)NC2CC2)s1", "note": "(stereo not given)", "Potency": "20.6 µM (active)"}, {"smiles": "O=C(Nc1ccccc1)c1ccc(Nc2nnc(-c3ccc(O)cc3)c3ccccc23)cc1", "Potency": "16.4 µM (active)"}, {"smiles": "CC(C)(O)C1=CCC23COC(C2)C(O)(C(=O)O)CCC13", "note": "(stereo not given)", "Potency": "inactive"}, {"smiles": "O=C(Nc1ccc(S(=O)(=O)Nc2ccccc2Cl)c(Cl)c1)c1ccccn1", "Potency": "inactive"}, {"smiles": "COc1ccc2c(c1)C=C1Cn3c-2c(C2CCCCC2)c2ccc(cc23)C(=O)NS(=O)(=O)N(C)CCOCCN(C)C1=O", "Potency": "16.4 µM (active)"}, {"smiles": "CC(C)C(NC(=O)c1ccc(O)cc1)C(=O)N1CCCC1C(=O)Nc1c(O)cccc1C(=O)O", "note": "(stereo not given)", "Potency": "inactive"}, {"smiles": "COc1cc(/C=C/C(=O)O[C@H]2[C@H](O)[C@@H](CO)O[C@@]2(CO)O[C@H]2O[C@H](CO)[C@@H](O)[C@H](O)[C@H]2O)ccc1O", "Potency": "inactive"}]}]}
